High-throughput results from PubChem BioAssay.
Only a selection was taken, and hits are over-represented in it overall.
RE007 growth inh – less growth of the S. pombe RE007 Vpr strain | S. pombe RE007 Vpr strain, BacTiter-Glo ATP luminescence, 24 h | Potency, µM (titrated, usually from 92.2 µM), for the others: at the highest dose activity change, negative = less growth, hits mostly inhibitors | 360,000 tested, 0.21% active; active = well fitted falling curve with a large enough effect; inconclusive = small, poorly fitted or top-dose-only effect; inactive = no such curve, though single readings can be large or run the other way; also: potency is read from the fitted curve at half-maximal effect; % is scaled to controls: 0 for no effect and ±100 for the full control effect; nearly all actives have a fitted effect of over 50% in size
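Fission yeast strain RE007, carrying one chromosomally integrated HIV-1 vpr copy, was seeded at OD 0.01 in PMG+AL medium with 23 nL pinned compound. After 24 h at 30 °C and 99% humidity, viability was read by BacTiter-Glo luminescence.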
CHX counter – counter-screen hit for Shiga toxin inhibitors, cycloheximide. 300,000 tested, 12% active. max response, %. cell reporter, cycloheximide protein synthesis inhibition counterscreen; in the data active = max response mostly above about 13%, no sharp cut-off; inactive = mostly below about 14%; also: read at 38.3 µM for the half of the compounds with a filed dose; 0% is about no effect
TbPYK inhibitor – inhibitors of Trypanosoma brucei pyruvate kinase; Q57TT1; TbPYK enzyme, Kinase-Glo Plus ATP luminescence, 45 min; Potency, µM (highest dose often 76.8 µM), for inactives: top-dose activity, negative = inhibition, actives largely listed as inhibitors; 410,000 tested, 0.12% active; also: potency is read from the fitted curve at half-maximal effect; % is scaled to controls: 0 for no effect and ±100 for the full control effect; nearly all actives have a fitted effect of over 50% in size
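TbPYK + substrate in 50 mM TEA pH 7.2, 100 mM KCl, 10 mM MgCl2, 0.05% BSA, 0.01% Tween-20; cpd pinned; ADP 130 uM final; 45 min RT; Kinase-Glo Plus 10 min; luminescence endpoint.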
LmPK inh – blocks Leishmania mexicana pyruvate kinase activity | Potency, µM (series often up to 57.5 µM), without a hit: top-dose activity change, negative = inhibition, most hits filed as inhibitors | Q27686 | 290,000 tested, 0.37% active | purified LmPK, Kinase-Glo ATP luminescence, 1 h | AID 1721; also: potency is read from the fitted curve at half-maximal effect; % is scaled to controls: 0 for no effect and ±100 for the full control effect
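Screened at intermediate enzyme activity to detect both inhibitors and activators: LmPK at 0.1 nM, with a 0.5 nM enzyme column as activation reference. PEP 0.5 mM, ADP 0.1 mM; ATP detected by luminescence after 1 h.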
FBPA Giardia inh – inhibitors of Giardia lamblia fructose-1,6-bisphosphate aldolase | 290,000 tested, 0.71% active | A8B2U2 | purified Giardia FBPA | Potency, µM (highest dose often 59.6 µM), for the others: at the top dose activity, negative = inhibition, usual class: inhibitors | AID 2451; also: potency is read from the fitted curve at half-maximal effect; % is scaled to controls: 0 for no effect and ±100 for the full control effect; nearly all actives have a fitted effect of over 55% in size
Target sequence (A8B2U2 whole entry, looked up): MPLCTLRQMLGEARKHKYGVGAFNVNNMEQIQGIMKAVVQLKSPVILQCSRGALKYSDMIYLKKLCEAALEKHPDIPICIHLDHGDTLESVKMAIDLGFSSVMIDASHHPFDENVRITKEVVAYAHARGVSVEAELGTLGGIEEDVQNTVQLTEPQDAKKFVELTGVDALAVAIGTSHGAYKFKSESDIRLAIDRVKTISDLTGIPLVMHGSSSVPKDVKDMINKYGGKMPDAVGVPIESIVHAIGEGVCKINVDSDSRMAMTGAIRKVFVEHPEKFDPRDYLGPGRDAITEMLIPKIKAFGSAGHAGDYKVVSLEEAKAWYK
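Giardia FBPA (40 nM reagent) was preincubated 10 min at RT with compound (up to 57.5 uM final), then substrate plus GAPDH/TPI/NAD/arsenate coupling system with diaphorase/resazurin was added; resorufin fluorescence (525/598 nm) was read after 20 min.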
Shiga toxin inh – blocks Shiga toxin action in Vero cells | 290,000 tested, 9.2% active | Vero cells, Shiga toxin protein synthesis inhibition reporter | inhibition, % at 38.7 µM; in the data active = inhibition mostly above about 28%, no sharp cut-off; inactive = mostly below about 43%; also: 0% is about no effect
An asterisk follows results filed as active; ? = inconclusive; / = not tested or not shown; [ ] = another dose, or the depositor's remark. Unless noted, calls follow the shape of the dose curve; as a rule, active = well fitted curve in the direction sought with a large enough effect; inconclusive = small, poorly fitted or top-dose-only effect, or another doubt; inactive = no such curve, though single readings can be large; an effect the other way counts as inactive or inconclusive.

SMILES	RE007 growth inh	CHX counter	TbPYK inhibitor	LmPK inh	FBPA Giardia inh	Shiga toxin inh
O=C(c1ccccc1)c1ccc(OCCCCN2CCCCC2)cc1	-2%	-2	-8%	-7%	-26%	14
Cc1cc(C(=O)CSc2nnnn2C)c(C)n1C1CC1	10%	56*	-7%	1%	-15%	151*
CCOc1cccc(CNc2ccc(O)cc2)c1OCc1ccc(Cl)cc1Cl	?	8	?	5%	13µM*	-22
CC(=O)Nc1ccc(S(=O)(=O)Oc2ccc3c(c2)C(C)=CC(C)(C)N3)cc1	/	16*	/	2%	-23%	22
O=C(NC1CC1)c1cc2c(F)cccc2s1	-21%	33*	-8%	-5%	-3%	24
Cc1nn(-c2ccc(N3CCOCC3)nn2)c(C)c1CCC(=O)NCc1ccc(Cl)cc1	/	/	2%	/	/	/
COc1ccc(C(=O)Nc2ccc(C(=O)Nc3nccs3)cc2)cc1[N+](=O)[O-]	9%	-4	4%	3%	5%	-9
Cc1nnc(SCc2c(Cl)cccc2Cl)s1	-13%	32*	3%	8%	3%	60*
COc1ccc(-c2nn(-c3ccccc3)cc2CO)cc1	?	61*	1%	5%	0%	164*
COc1cccc(NC(=O)[C@H](CC(C)C)NC(=O)[C@@H]2Cc3ccccc3CN2)c1	8%	14	-1%	-1%	/	11
CC(=O)Nc1nnc(SCc2ccc(C(=O)Nc3ccccc3F)cc2)s1	-12%	17	-18%	4%	6%	31
O=C(Nc1ccc(F)c(Cl)c1)C1CCN(S(=O)(=O)c2ccc3c(c2)CCCN3C(=O)C2CCC2)CC1	/	/	2%	/	/	/
CCOc1ccc(-c2nc(CSCC(=O)N3CCN(C(=O)c4ccco4)CC3)c(C)o2)cc1	-15%	25*	0%	12%	-9%	94*
COc1ccc(N2CCN(C(=O)/C=C/c3ccco3)CC2)cc1	-4%	-3	-8%	-6%	-5%	-13
Nc1cccnc1Oc1ccccc1F	2%	-1	-1%	3%	0%	-4
O=C(O)c1ccc(-c2nc3ccccc3[nH]2)cc1	3%	1	?	?	-11%	-12
N#Cc1nc(-c2cccc(Cl)c2)oc1NCc1cccnc1	9%	26	-1%	2%	2%	46*
CCOc1ccccc1NC(=O)C(C)n1nnc2sc3c(c2c1=O)CCCC3 (configuration not stated)	/	/	0%	/	/	/
O=C(NCCCN1CCOCC1)c1cc(-c2ccc(F)cc2)on1	-4%	20	-4%	0%	0%	13
O=C(NCc1ccccn1)c1nn(-c2ccccc2F)nc1CO	/	/	-3%	/	/	/
COc1ccc(N2Cc3cccc(C(=O)Nc4cccc(F)c4)c3C2=O)cc1	/	/	7%	/	/	/
c1ccc(C2=Nc3ccccc3SC2c2nc3ccccc3[nH]2)cc1 (configuration not stated)	/	36*	/	0%	?	87*
C=CCc1ccc(OCCn2nnc3ccccc32)c(OC)c1	-7%	50*	6%	-7%	4%	53*
CC(=O)N1CCc2cc(CNC(=O)Nc3ccc(Br)c(C)c3)ccc21	/	/	-6%	/	/	/
Cc1ccc(S(=O)(=O)C2(C(=O)Nc3ccc(Br)cc3)CC2)cc1	0%	32*	5%	1%	-4%	46
Cn1nnc2cc(NC(=O)NCc3ccc4c(c3)OCO4)ccc21	-3%	9	-12%	5%	-11%	14
COc1ccc(N2CCN(c3ccc(-c4nc(-c5ccccc5)no4)cc3[N+](=O)[O-])CC2)cc1	/	/	0%	/	/	/
Cc1ccc(NC(=O)CNCc2cccs2)cc1Br	-14%	26*	12%	0%	?	52*
COc1ccc(C2CC(=O)c3c(C)nc(N4CCN(C=O)CC4)nc3C2)c(OC)c1 (configuration not stated)	/	/	4%	/	/	/
CCOC(=O)c1ccc(NC(=O)COC)cc1	3%	11*	1%	-2%	7%	35*
